Assay results taken from PMC4336329 (PLoS ONE, 2015).
The campaign covered roughly 310,000 compounds. About 2,200 (0.71%) showed an effect of 50% or more. Effects have a minus sign here. The sample as a whole holds a higher share of strong results than the screen did.

These molecules were tested against human ether-à-go-go-related gene (hERG) potassium channel (human, UniProt Q12809) (assay: primary screen, population patch clamp on CHO cells stably expressing hERG; higher = less effect of the substance).
Chain of human ether-à-go-go-related gene (hERG) potassium channel (Q12809 whole entry, looked up): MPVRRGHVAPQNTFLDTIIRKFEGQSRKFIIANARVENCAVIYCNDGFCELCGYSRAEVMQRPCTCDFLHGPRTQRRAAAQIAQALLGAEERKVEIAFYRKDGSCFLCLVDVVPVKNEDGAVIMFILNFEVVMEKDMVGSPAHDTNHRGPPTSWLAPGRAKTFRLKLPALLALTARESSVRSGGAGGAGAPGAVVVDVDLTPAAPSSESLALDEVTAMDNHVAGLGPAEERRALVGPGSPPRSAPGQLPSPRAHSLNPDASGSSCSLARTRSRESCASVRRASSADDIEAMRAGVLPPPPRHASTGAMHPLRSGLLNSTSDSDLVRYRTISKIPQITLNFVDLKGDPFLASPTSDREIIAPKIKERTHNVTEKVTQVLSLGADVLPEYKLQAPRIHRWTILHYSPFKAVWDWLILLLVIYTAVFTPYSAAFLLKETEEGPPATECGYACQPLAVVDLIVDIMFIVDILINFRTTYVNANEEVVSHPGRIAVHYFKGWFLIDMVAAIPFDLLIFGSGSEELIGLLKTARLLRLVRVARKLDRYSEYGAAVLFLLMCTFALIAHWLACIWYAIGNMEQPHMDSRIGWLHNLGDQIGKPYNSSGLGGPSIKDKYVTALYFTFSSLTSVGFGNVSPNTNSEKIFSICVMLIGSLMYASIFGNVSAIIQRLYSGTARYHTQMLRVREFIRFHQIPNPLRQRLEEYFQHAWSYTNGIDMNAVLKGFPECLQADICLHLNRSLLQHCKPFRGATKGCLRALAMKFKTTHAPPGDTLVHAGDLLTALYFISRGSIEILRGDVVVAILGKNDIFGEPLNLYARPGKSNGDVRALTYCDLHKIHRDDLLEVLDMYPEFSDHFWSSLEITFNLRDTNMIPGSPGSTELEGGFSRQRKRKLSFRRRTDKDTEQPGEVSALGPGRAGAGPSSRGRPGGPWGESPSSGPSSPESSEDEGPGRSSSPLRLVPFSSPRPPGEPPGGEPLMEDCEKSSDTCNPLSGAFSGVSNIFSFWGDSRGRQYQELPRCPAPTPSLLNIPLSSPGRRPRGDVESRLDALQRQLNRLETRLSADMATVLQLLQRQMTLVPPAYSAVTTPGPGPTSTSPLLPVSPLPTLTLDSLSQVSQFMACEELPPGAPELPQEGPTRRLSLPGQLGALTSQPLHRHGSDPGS

Row | Compound | hERG current change (%, negative = inhibition) at 1uM
1 | CC(C)C(=O)N1CCN(c2ccccc2NC(=O)c2ccc([N+](=O)[O-])o2)CC1 | -23.5%
2 | CCOC(=O)C1(CCc2ccccc2)CCN(Cc2nccn2CC)CC1 | -47.2%
3 | COc1ncnc2c1oc1nc(CC(C)C)c3c(c12)CC(C)(C)OC3 | -10.6%
4 | Clc1ccc2[nH]c3c(NCCN4CCOCC4)ncnc3c2c1 | -2.76%
5 | CCOC(=O)c1ccc(NC(=S)N(CCCN2CCCCCC2)Cc2ccco2)cc1 | -31.7%
6 | COc1ccc(CC2(CO)CCN(Cc3cnn(C)c3C)CC2)cc1 | 6.81%
7 | C#CCOCCOCCOCCNc1nc(N2CCN(C(=O)[C@H](CCC(=O)O)n3cc(C(N)Cc4ccc(O)cc4)nn3)CC2)nc(N2CCN(C(=O)[C@H](CCC(=O)O)n3cc(C(N)Cc4ccc(O)cc4)nn3)CC2)n1.Cl (stereo partly drawn) | 12.3%
8 | Cc1ccc(CNC(=O)COc2ccc3c(c2)CCC3)cc1 | -2.48%
9 | O=C(CN1C(=O)/C(=C/c2ccccc2)SC1=S)Nc1cccnc1 | 9.4%
10 | COCCN(C(=O)c1csnn1)C(C(=O)NC1CCCC1)c1ccccc1F (stereo not drawn) | 12.6%
11 | Cc1ccc(C)c(Nc2ncnc(N)c2[N+](=O)[O-])c1 | 9.83%
12 | CC(NC(=O)Cc1cccs1)c1ccc2c(c1)OCO2 (stereo not drawn) | -4.41%
13 | CN1CCN(c2nc(Nc3ccc(O)cc3)nc3ccccc23)CC1.Cl | -1.34%
14 | O=S(=O)(Nc1cc(F)ccc1F)c1cccc2nonc12 | -61%
15 | COc1ccccc1-n1cnc(N)c1C(C)=O | 6.83%
16 | CCN(CC(=O)NCc1cccs1)C(=O)/C=C/c1cccc(Br)c1 | -42.3%
17 | Cc1ccc(Nc2nc(N)nc(CN3CCN(C(=O)c4ccco4)CC3)n2)cc1Cl | -54.1%
18 | O=C(Nc1ccnn1C1CCN(CCCC2CCCC2)CC1)c1ccccc1 | -60.9%
19 | Cc1ccsc1C(=O)C1CCCN(Cc2ccccc2O)C1 (stereo not drawn) | -3.16%
20 | Fc1ccc(Cn2nnnc2C(c2cccs2)N2CCN(C3CCCCC3)CC2)cc1 (stereo not drawn) | -51.6%
21 | COC(=O)c1c(NC(=O)CSc2ncn[nH]2)sc(C)c1C | 11.2%
22 | CCC1CCCCN1C(=O)Nc1cc(Cl)ccc1OC (stereo not drawn) | 15.2%

Row | Compound | hERG current change (%, negative = inhibition) at 1uM
23 | CSC1=NP(=S)(SC)N2CCCC2=C1C#N (stereo not drawn) | 6.13%
24 | COC(=O)COc1cc(C)cc2oc(=O)c3c(c12)CCCC3 | -4.18%
25 | CC(C)OC(=O)Cc1ccccc1 | 10.3%
26 | CCc1ccc(NC(=O)c2noc(C(C)C)c2[N+](=O)[O-])cc1 | 8.97%
27 | CCn1cc(C(=O)N2CCC3(CC2)OCCO3)c(=O)c2cc(S(=O)(=O)N3CCCC3)ccc21 | 15.9%
28 | CCN(CC)CCNCc1ccc(Br)cc1OCC(=O)NCc1ccccc1.Cl | -7.7%
29 | COc1ccc(S(=O)(=O)NCCc2csc(-c3cccnc3)n2)cc1 | -9.72%
30 | O=C(NCCCn1ccnc1)/C(=C\c1cccs1)NC(=O)c1cccs1 | -27.6%
31 | COc1ccc(OC)c(NC(=O)C2CCN(c3cc(-c4ccccc4)nc4ncnn34)CC2)c1 | -2.67%
32 | CCOCCCNC(c1ccccc1)c1ccncc1 (stereo not drawn) | 15.3%
33 | O=C(Nc1ccnn1C1CCN(C/C=C/c2ccccc2)CC1)C1CCCC1 | -78.4%
34 | O=S(=O)(c1ccccc1)N1CCN(c2ccnc3cc(Cl)ccc23)CC1 | -79.9%
35 | CN1CCc2c1nc1ccccc1c2N.O=C(O)c1cc([N+](=O)[O-])ccc1Cl | 7.96%
36 | CCOc1ccc(C(=O)n2cnnc2N)cc1 | 16.9%
37 | Cc1ccc(S(=O)(=O)NCCC(=O)NC(C)CCc2ccccc2)cc1 (stereo not drawn) | -10.7%
38 | C=C1CC2C3CC[C@@]4(OCOC45COCO5)[C@@]3(C)C(O)CC2[C@@]2(C)CCC(=O)C=C12 (stereo partly drawn) | 13.6%
39 | COc1ccc(C(=O)N/N=C/c2ccc(OC)c(CN3CCCc4ccccc43)c2)cc1 | -6.65%
40 | CSc1ccc(CN(C)CCc2ccccn2)cc1.O=C(O)C(=O)O | -21.3%
41 | NNC(=O)c1ccc(-c2ccccc2F)cc1 | 14.8%
42 | CCc1ccc2c(CN(CC)Cc3nc4ccccc4c(=O)[nH]3)cc(=O)oc2c1 | -60.5%
43 | O=C1CCN(CCc2ccccc2)CCN1[C@H](CSc1ccccc1)c1ccccc1 | -72.2%
44 | COc1ccc(CCNC(=O)c2[nH]c(C)c(C(C)=O)c2C)cc1 | 10.9%

Row | Compound | hERG current change (%, negative = inhibition) at 1uM
45 | CCN(CC)S(=O)(=O)c1cccc(C(=O)NCCc2ccccc2)c1 | -5.67%
46 | CCOC(=O)c1ccc(NC(=S)N(CCCN(CC)CC)Cc2ccco2)cc1 | -57.9%
47 | C[C@H](NC(=O)N1CCn2c1nc1ccccc12)C(=O)NCCc1ccccc1 | 17.4%
48 | NC(=O)c1ccccc1NC(=O)c1cc(S(=O)(=O)N2CCCCC2)ccc1N1CCOCC1 | -60.5%
49 | O=C(CN1CCN(C(=O)c2cccc(F)c2)CC1)Nc1ccccc1F | -36.4%
50 | CCCCc1nn(-c2cc(Cl)ccc2OC)c2c1C(=O)CCC2 | 12.2%
51 | CCc1ccc(-c2nc(CN3CCC(C(=O)NCc4ccccc4OC)CC3)c(C)o2)cc1 | -13.1%
52 | CCCn1cc(CN2CCCC(C(=O)c3cccc(OC)c3)C2)c(C)n1 (stereo not drawn) | -14.5%
53 | O=C(C[n+]1ccc(C(=O)NCc2ccccc2)cc1)c1ccc(OC(F)F)cc1.[Br-] | -81.2%
54 | O=C1CC2(CCN(C(=O)c3c(F)cccc3F)CC2)Oc2ccccc21 | -3.63%
55 | CCCOc1ccc(C2C(C(=O)OC)=CN(CCOC)C=C2C(=O)OC)cc1 | -5.54%
56 | O=C1N(Cc2cccc(Cl)c2)C[C@@H]2C[C@@H](c3cccn3-c3ccccn3)N3CCC[C@@]123 | -56.9%
57 | Cc1nc(SC2CCOC2=O)c2c(C)c(C)sc2n1 (stereo not drawn) | 4.94%
58 | CCCC(O)(CCN1CCOCC1)c1ccc(Br)cc1.Cl (stereo not drawn) | 7.3%
59 | Cc1cccn2c(=O)c3cc(S(=O)(=O)c4ccc(Br)cc4)c(=N)n(C4CCCCC4)c3nc12 | 26%
60 | CCc1nn(CC(=O)NCCCN2CCc3ccccc3C2)c(=O)c2cc3sccc3n12 | -53.8%
61 | CN(Cc1ccc(-n2cccn2)cc1)Cc1cn(C)nc1-c1ccccc1F | -63.5%
62 | C[C@]12CCC[C@H](O1)[C@H]([C@@H](O)c1ccccc1)O2 | 16.5%
63 | Cc1c(C(=O)Nc2ccc(S(=O)(=O)N(C)C3CCN(C)CC3)cc2)oc2ccccc12 | 3.99%
64 | Cc1ccc(CN2CCC(c3nc4ccc(Cl)cc4[nH]3)CC2)cc1 | -91.8%
65 | Cc1nc(N2CCN(C(=O)COc3ccccc3)CC2)c2c(C)c(C)sc2n1.Cl | -29.3%
66 | CN1CCN(C(=O)c2ccc3c(Cl)c4c(nc3c2)CCCC4)CC1 | -0.735%

Row | Compound | hERG current change (%, negative = inhibition) at 1uM
67 | O=C(NC1CCCCC1)c1ccc(NS(=O)(=O)c2cccc3cccnc23)cc1 | 12.5%
68 | O=C(NCc1ccccc1)c1cnsn1 | 7.4%
69 | COc1ccc(OCC(=O)Nc2ccc(OC)c(S(=O)(=O)N3CCCCC3)c2)cc1 | -2.82%
70 | Cc1ccc(-c2csc(N(CCCN3CCOCC3)C(=O)c3ccco3)n2)cc1.Cl | -4.11%
71 | Cc1ccc(CCNC(=O)C2CCCN(S(=O)(=O)N3CC(C)CC(C)C3)C2)cc1 (stereo not drawn) | 16.3%
72 | O=C(Nc1ccnn1C1CCN(C/C=C/c2ccc(F)cc2)CC1)C1CCCC1 | -79.3%
73 | O=C(O)COc1ccc(C(NC(=O)c2c(F)cccc2F)NC(=O)c2c(F)cccc2F)cc1 | 16.9%
74 | CC(=O)c1c(N2CCN(c3ccccc3)CC2)nc(=S)n(-c2ccccc2)c1C | 2.93%
75 | CCN1CCc2nc3ccccc3c(C(=O)Nc3ccc(NC(C)=O)cc3)c2C1 | 12.4%
76 | NS(=O)(=O)c1ccc(CCNC(=O)CNC(=O)c2ccccc2F)cc1 | 11.3%
77 | Cc1nn(C)cc1CN1CCC(CO)(CCOc2ccccc2)CC1 | 8.14%
78 | CC1=Nc2cc(C(=O)NCCCN3CCOCC3)ccc2Sc2c(C)ccc(C)c21 | 14.7%
79 | CCOc1nc(-c2ccccc2)ccc1-c1noc(-c2cccnc2)n1 | 7.07%
80 | CCOC(=O)N1CCN(CC(=O)Nc2ccc([N+](=O)[O-])cc2C(=O)Nc2ccccc2F)CC1 | -5.13%
81 | O=C(Nc1ccnn1C1CCN(Cc2ccc(C#CCCO)cc2)CC1)c1cccc(F)c1 | -37.5%
82 | Cc1ccc(S(=O)(=O)c2cc3c(=O)n4ccccc4nc3n(Cc3ccco3)c2=N)cc1 | -0.218%
83 | Cc1cc(C)nc(/N=C(\N)Nc2ccc(OCCC(C)C)cc2)n1 | -55.9%
84 | C/C(=N\NC(=O)COc1c(C)cccc1C)c1cccs1 | 8.57%
85 | COc1cc(O)oc1C=Nc1ccc(Cl)cc1 | 10.9%
86 | COc1ccc(CCNC(=O)c2ccc3c(c2)OCO3)cc1 | 11.4%
87 | COc1ccc(CCc2nc(-c3cccs3)no2)cc1 | 5.28%
